SMILES strings stand for the structures.

In experiment [1] the target is T1, Serine/threonine-protein kinase Nek2 (Homo sapiens) (UniProt P51955).
T1 sequence (whole entry): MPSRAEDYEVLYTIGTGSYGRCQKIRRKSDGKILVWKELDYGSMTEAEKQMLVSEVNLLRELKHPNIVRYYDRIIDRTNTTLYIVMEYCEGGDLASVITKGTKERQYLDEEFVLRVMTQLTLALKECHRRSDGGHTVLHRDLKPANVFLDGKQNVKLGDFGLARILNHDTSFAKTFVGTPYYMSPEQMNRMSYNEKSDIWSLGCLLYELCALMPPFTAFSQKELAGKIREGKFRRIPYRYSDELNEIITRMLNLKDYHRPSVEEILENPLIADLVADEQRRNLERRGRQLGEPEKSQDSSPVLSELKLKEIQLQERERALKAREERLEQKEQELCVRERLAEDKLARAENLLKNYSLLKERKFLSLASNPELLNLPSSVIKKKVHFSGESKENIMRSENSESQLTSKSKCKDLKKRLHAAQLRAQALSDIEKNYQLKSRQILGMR
As to conditions: at 1 µM.

For experiment [2], the target named is T1, Serine/threonine-protein kinase Nek2 (Homo sapiens). As to conditions: at 10 µM.
The target of experiment [3] is T2, Serine/threonine-protein kinase Nek3 (Homo sapiens) (UniProt P51956).
T2 sequence (whole entry): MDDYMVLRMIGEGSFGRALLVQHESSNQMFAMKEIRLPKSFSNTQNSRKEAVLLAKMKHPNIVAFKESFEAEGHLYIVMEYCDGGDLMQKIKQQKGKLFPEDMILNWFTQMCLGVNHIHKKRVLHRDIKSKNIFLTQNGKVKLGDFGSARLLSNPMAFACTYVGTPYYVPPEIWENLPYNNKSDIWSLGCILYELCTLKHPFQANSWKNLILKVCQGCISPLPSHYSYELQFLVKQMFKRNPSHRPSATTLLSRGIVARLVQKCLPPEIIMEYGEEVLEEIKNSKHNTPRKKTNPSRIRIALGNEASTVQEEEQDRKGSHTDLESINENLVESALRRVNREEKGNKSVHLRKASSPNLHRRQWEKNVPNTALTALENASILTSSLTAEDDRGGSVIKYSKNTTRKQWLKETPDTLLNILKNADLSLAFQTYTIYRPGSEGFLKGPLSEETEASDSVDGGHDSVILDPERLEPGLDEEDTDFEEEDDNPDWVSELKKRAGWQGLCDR
As to conditions: at 1 µM.

For experiment [4], the target named is T2, Serine/threonine-protein kinase Nek3 (Homo sapiens). The conditions noted are these: at 10 µM.
Experiment [5] deals with T3, Testis-specific serine/threonine-protein kinase 1 (Homo sapiens) (UniProt Q9BXA7).
T3 sequence (whole entry): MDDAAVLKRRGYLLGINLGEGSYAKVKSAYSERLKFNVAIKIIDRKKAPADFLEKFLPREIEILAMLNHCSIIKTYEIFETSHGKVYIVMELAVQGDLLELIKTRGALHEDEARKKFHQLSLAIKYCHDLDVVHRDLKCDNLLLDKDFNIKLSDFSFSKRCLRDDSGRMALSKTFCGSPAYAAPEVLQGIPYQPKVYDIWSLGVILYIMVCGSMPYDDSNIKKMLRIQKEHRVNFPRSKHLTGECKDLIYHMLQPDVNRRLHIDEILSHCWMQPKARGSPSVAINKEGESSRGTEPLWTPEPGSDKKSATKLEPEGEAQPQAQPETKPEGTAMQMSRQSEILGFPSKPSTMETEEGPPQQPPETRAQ
The conditions noted are these: at 1 µM.

The target in experiment [6] is T3, Testis-specific serine/threonine-protein kinase 1 (Homo sapiens). The conditions noted are these: at 10 µM.
The target in experiment [7] is T4, Tyrosine-protein kinase Tec (Homo sapiens) (UniProt P42680).
T4 sequence (whole entry): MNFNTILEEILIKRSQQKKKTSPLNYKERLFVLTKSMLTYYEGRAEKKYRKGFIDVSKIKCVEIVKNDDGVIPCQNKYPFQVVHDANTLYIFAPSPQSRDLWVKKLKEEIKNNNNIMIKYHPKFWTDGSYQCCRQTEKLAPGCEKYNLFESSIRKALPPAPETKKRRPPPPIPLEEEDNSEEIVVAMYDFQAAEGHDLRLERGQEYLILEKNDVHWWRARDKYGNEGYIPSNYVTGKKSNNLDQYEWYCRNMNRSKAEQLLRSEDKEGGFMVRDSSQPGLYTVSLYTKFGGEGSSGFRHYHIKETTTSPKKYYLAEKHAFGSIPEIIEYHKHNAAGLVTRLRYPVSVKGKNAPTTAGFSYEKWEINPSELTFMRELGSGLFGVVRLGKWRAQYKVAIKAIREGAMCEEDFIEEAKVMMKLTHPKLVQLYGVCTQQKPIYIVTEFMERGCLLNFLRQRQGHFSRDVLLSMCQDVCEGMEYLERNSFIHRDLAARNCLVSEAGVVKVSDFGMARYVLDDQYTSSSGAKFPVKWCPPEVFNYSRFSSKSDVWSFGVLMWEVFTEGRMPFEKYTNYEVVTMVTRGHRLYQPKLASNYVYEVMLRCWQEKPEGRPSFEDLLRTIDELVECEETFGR
As to conditions: at 1 µM.

Experiment [8] addresses T4, Tyrosine-protein kinase Tec (Homo sapiens). As to conditions: at 10 µM.
The target in experiment [9] is Angiopoietin-1 receptor (Homo sapiens) (UniProt Q02763). The conditions noted are these: at 10 µM.
Experiment [10] has as its target High affinity nerve growth factor receptor (Homo sapiens) (UniProt P04629). As to conditions: at 1 µM.
The target is the same in experiment [11]. As to conditions: at 10 µM.
The target in experiment [12] is BDNF/NT-3 growth factors receptor (Homo sapiens) (UniProt Q16620). The conditions noted are these: at 1 µM.
In experiment [13] the target is T5, Serine/threonine-protein kinase Nek11 (Homo sapiens) (UniProt Q8NG66).
T5 sequence (whole entry): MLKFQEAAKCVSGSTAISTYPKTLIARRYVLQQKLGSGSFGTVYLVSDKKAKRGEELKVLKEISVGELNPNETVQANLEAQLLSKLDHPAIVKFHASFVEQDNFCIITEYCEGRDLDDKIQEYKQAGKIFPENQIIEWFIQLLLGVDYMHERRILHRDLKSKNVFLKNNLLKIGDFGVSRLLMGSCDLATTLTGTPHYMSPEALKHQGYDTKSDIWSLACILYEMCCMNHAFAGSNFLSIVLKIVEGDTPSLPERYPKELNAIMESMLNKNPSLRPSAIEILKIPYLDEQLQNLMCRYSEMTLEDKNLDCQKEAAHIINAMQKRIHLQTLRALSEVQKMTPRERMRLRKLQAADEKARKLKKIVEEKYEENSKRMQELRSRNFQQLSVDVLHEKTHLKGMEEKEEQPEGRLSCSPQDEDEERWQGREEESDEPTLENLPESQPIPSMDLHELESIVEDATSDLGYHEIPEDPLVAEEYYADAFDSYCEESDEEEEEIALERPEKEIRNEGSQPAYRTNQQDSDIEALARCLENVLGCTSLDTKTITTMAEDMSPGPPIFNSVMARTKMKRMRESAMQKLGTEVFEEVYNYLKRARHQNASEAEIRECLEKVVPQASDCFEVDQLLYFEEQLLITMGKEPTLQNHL
As to conditions: at 1 µM.

The target in experiment [14] is T5, Serine/threonine-protein kinase Nek11 (Homo sapiens). The conditions noted are these: at 10 µM.
For experiment [15], the target named is Serine/threonine-protein kinase tousled-like 2 (Homo sapiens) (UniProt Q86UE8). The conditions noted are these: at 10 µM.
The target in experiment [16] is T6, Testis-specific serine/threonine-protein kinase 2 (Homo sapiens) (UniProt Q96PF2).
T6 sequence (whole entry): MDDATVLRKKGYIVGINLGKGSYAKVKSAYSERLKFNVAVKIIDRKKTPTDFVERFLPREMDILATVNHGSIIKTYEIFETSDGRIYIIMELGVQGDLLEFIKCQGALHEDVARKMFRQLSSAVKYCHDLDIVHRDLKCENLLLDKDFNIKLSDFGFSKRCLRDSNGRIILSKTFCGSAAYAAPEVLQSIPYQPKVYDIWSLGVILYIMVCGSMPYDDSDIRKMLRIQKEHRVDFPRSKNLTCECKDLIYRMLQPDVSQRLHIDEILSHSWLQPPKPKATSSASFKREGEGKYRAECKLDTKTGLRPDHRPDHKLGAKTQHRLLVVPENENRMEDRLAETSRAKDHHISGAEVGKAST
As to conditions: at 10 µM.

Experiment [17] addresses T7, Muscle, skeletal receptor tyrosine-protein kinase (Homo sapiens) (UniProt O15146).
T7 sequence (whole entry): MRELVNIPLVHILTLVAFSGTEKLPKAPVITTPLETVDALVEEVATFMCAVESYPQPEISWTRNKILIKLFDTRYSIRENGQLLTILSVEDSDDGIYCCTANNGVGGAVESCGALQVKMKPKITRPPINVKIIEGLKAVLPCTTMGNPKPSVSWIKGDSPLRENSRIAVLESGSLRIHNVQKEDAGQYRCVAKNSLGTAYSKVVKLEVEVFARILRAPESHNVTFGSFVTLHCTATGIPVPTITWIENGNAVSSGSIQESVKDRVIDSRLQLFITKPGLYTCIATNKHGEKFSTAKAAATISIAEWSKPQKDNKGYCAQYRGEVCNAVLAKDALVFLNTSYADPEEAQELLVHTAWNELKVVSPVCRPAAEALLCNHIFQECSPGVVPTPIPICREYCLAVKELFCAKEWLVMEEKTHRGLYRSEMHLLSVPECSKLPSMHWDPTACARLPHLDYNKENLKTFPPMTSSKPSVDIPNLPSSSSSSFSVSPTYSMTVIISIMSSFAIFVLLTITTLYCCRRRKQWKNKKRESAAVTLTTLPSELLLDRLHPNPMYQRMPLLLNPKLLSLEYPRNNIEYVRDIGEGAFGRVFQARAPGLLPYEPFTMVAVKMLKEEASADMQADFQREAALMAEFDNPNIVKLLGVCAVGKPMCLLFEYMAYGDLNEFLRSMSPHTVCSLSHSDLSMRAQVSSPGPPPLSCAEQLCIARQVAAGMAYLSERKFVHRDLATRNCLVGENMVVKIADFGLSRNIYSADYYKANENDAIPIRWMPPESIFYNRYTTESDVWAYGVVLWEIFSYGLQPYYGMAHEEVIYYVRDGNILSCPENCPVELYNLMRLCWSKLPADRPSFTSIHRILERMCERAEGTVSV
As to conditions: at 1 µM.

For experiment [18], the target named is T7, Muscle, skeletal receptor tyrosine-protein kinase (Homo sapiens). As to conditions: at 10 µM.

High affinity nerve growth factor receptor (Homo sapiens), sequence (P04629 33-796 limits assumed): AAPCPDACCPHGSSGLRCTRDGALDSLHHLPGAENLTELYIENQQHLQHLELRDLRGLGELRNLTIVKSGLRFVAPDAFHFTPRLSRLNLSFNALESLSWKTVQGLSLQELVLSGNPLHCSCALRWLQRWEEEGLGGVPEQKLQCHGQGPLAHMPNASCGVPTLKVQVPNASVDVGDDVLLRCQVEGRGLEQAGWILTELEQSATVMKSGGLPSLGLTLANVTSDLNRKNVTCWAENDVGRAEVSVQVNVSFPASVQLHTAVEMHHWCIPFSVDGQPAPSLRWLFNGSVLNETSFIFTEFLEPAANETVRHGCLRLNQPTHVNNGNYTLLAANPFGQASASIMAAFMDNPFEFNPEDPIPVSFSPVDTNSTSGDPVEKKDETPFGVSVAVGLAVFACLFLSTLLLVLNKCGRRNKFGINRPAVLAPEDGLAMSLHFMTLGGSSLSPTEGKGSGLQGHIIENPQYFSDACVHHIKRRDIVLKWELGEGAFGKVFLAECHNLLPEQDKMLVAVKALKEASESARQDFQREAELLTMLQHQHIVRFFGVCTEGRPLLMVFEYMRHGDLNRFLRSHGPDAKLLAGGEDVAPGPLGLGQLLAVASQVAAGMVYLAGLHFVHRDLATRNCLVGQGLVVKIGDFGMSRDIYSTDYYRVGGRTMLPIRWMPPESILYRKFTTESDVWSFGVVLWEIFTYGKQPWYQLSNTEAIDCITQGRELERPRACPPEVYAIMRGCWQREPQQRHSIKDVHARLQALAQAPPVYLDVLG
BDNF/NT-3 growth factors receptor (Homo sapiens), sequence (Q16620 32-822 limits assumed): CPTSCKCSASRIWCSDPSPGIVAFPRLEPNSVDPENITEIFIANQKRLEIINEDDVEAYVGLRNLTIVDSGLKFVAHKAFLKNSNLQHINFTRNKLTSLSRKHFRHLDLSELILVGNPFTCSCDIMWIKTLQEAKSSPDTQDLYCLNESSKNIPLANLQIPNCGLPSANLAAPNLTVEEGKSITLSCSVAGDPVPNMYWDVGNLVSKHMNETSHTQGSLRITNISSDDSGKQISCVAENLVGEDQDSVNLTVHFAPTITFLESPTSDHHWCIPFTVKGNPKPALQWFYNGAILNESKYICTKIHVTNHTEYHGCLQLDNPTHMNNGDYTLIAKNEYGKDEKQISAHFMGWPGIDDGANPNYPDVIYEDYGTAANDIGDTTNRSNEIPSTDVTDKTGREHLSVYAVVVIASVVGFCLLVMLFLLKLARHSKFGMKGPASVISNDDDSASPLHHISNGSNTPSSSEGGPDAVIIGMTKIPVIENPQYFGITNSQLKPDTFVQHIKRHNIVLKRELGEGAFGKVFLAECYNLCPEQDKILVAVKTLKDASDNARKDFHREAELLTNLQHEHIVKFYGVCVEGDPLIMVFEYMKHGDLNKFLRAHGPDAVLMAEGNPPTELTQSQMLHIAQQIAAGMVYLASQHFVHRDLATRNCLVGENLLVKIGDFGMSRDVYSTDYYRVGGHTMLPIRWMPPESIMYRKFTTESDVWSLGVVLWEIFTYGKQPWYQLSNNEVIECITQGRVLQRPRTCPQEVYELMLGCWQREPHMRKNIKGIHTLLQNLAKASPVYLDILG
Angiopoietin-1 receptor (Homo sapiens), sequence (Q02763 whole entry): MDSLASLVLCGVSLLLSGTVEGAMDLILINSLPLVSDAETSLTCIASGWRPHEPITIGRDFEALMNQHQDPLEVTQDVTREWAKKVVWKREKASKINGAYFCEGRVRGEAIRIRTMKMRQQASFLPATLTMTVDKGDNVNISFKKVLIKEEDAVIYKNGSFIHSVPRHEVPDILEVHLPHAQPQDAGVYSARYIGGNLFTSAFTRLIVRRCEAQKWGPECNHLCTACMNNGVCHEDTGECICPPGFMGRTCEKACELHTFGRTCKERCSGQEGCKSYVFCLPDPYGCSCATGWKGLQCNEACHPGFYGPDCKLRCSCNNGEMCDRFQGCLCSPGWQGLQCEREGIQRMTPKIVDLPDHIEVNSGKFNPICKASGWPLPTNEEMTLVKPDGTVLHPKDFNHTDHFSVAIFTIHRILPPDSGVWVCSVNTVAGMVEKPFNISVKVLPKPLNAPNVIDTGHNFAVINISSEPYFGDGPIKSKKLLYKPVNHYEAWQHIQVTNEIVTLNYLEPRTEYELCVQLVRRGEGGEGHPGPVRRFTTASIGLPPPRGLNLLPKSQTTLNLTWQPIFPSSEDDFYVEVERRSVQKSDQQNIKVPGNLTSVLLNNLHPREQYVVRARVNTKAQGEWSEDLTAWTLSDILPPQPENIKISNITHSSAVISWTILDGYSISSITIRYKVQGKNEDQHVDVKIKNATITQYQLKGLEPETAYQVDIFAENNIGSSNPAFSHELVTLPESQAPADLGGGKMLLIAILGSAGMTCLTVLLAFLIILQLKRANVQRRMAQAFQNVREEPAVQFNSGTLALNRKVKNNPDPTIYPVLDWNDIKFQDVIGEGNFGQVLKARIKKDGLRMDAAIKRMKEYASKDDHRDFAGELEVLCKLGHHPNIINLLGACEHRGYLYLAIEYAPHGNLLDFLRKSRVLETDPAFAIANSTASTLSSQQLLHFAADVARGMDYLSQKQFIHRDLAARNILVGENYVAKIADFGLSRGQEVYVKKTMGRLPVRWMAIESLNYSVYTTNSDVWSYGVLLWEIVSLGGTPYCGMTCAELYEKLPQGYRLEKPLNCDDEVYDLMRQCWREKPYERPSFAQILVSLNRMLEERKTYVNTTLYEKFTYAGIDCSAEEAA
Serine/threonine-protein kinase tousled-like 2 (Homo sapiens), sequence (Q86UE8 whole entry, looked up): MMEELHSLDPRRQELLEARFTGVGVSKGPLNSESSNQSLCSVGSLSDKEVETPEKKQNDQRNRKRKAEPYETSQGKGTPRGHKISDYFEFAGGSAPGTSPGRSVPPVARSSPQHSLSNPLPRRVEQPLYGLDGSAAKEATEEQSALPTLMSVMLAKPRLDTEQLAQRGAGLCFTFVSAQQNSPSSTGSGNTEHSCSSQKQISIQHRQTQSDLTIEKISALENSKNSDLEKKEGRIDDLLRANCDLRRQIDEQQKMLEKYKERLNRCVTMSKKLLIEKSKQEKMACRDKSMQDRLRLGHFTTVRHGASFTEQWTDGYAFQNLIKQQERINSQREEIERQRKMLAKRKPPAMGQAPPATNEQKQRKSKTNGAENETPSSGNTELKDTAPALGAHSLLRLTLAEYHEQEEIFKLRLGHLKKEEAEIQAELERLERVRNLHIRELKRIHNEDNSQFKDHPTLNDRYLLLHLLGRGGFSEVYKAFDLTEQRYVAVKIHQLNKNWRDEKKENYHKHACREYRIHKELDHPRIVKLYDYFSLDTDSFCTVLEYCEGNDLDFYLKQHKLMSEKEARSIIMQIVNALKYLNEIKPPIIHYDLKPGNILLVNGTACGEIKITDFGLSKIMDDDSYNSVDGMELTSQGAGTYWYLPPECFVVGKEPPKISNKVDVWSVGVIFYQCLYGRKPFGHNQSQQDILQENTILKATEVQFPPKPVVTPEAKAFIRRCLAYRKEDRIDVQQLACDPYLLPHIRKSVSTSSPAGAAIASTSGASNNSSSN

A word on the residual activity: it is the signal under treatment as a percentage of the control signal. For the compound `COc1cc2c(cc1OC)-c1n[nH]c(Nc3cccc(F)c3)c1C2`, the residual activity in experiment [1] stood at 82%; in [2] it was 80%; in experiment [3] it was 114%; in experiment [4] it was 100%; in experiment [5] it was 77%; in experiment [6], 68%. Also, the residual activity worked out at 63% in experiment [7]; 18% in experiment [8]; 74% in [9]; 69% in experiment [10]; 6% in experiment [11]; 56% in [12].

On to `O=S(=O)(c1cccc2cnccc12)N1CCCNCC1`, for which the residual activity in [2] amounted to 100%; in experiment [12] it was 83%.

In the case of `NC(=O)c1cccc(-c2cc(Nc3ccc(OC(F)(F)F)cc3)ncn2)c1`, in [11], the residual activity worked out at 65%.

With `CCOC(=O)c1c(C)[nH]c(/C=C2\C(=O)Nc3ccccc32)c1C`, the residual activity was 97% in experiment [13]; 98% in [14]; 98% in experiment [15]; 93% in experiment [5]; 83% in experiment [6]; 97% in experiment [16]. Further, the residual activity stood at 88% in experiment [7]; 92% in experiment [8]; 13% in [10]; 32% in experiment [11]; 73% in experiment [12].

As for `O=c1c(-c2ccc(F)cc2)c(-c2ccncc2)[nH]n1-c1ccc(Cl)cc1`, the residual activity in experiment [13] is 81%; in [14], 78%; in experiment [6], 78%; in [9], 75%.

Turning to `CCN1/C(=C/C(C)=O)Sc2ccc(OC)cc21`, the residual activity was found to be 82% in experiment [17]; 75% in experiment [18]; 49% in experiment [13]; 60% in [14]; 75% in experiment [16].

For the compound `Nc1nccc(-c2c(-c3ccc(F)cc3)ncn2C2CCNCC2)n1`, the residual activity in experiment [13] is 68%; in experiment [14], 77%; in [8], 77%; in [10], 100%; in experiment [11] it was 74%; in [12], 118%.

Regarding `N#C/C(=C1/Nc2ccccc2S1)c1ccnc(NCCc2cccnc2)n1`, the residual activity in [13] came out at 45%; in experiment [14], 6%; in experiment [2] it was 82%; in experiment [16], 68%; in [7], 79%; in experiment [8], 17%. Besides, the residual activity was 56% in experiment [10], 11% in experiment [11] and 76% in [12].
